Reference: paper PMC4336329 (PLoS ONE, 2015)
Out of some 310,000 compounds screened, about 14,000 (4.5%) showed an effect of 50% or more. Effects have a minus sign here. The sample as a whole holds a higher share of strong results than the screen did.

biological target: human ether-à-go-go-related gene (hERG) potassium channel (human, UniProt Q12809); test: primary screen, population patch clamp on CHO cells stably expressing hERG; higher = less effect of the substance
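Also: peak tail current of the secondary pulse compared with the same well before compound.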

Sequence of human ether-à-go-go-related gene (hERG) potassium channel (Q12809 whole entry, looked up): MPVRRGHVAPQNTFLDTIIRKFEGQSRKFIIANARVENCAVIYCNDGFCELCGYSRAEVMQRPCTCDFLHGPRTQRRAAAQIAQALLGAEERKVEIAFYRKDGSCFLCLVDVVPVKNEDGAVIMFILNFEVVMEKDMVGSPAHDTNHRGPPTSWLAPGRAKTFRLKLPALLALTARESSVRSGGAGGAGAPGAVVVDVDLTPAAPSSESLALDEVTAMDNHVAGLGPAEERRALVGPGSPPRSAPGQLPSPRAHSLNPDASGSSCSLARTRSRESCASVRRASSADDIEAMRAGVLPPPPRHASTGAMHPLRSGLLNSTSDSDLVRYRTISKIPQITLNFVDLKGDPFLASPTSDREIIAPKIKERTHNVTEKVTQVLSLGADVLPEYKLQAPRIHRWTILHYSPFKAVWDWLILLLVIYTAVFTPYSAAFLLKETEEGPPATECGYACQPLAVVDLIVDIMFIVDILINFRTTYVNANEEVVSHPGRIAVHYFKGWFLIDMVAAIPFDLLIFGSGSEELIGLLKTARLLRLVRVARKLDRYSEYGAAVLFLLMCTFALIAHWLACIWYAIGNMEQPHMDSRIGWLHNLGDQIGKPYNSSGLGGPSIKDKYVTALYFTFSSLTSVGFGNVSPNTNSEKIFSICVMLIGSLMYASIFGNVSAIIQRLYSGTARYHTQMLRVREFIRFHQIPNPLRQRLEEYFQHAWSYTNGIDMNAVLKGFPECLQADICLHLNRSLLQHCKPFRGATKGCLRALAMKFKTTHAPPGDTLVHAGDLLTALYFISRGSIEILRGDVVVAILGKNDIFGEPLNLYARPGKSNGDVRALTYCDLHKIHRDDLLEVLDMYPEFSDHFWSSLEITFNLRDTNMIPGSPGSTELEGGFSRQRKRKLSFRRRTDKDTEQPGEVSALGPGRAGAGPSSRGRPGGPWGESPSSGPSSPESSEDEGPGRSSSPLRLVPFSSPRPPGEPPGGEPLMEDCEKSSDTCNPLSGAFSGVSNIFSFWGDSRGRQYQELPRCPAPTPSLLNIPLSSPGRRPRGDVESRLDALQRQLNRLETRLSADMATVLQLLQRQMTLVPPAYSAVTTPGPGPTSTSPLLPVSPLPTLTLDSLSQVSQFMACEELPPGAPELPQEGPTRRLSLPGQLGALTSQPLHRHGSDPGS

Compound	hERG current change (%, negative = inhibition) at 10uM [%]
CCOc1ccc(C(=O)C(C)OC(=O)Cn2c(C)csc2=O)cc1 (stereo not shown)	-60.1
O=C(NCc1ccco1)c1cccc(Nc2nc3ccc(Br)cc3[nH]2)c1	-11.2
COc1ccc(/C=N/N=C/c2ccc(OC)c(O)c2)cc1O	23.2
O=C(COC(=O)Cc1ccccc1[N+](=O)[O-])NCC1CCCCC1	0.647
CC(=O)c1cccc(NC(=O)/C(=C\c2ccco2)NC(=O)c2ccco2)c1	-64.3
CC(C)Cn1nc(C(=O)Nc2cccc(S(=O)(=O)N3CCCC3)c2)c2ccccc2c1=O	-7.01
CN(C)CCCN(C(=O)c1ccco1)c1nc2c(F)cccc2s1.Cl	-73.2
CCOc1ccccc1C1CC(=O)Nc2c1c(=O)n(C)c(=O)n2C (stereo not shown)	7.34
Cc1ccc(C(c2nnnn2Cc2ccccc2)N2CC=C(c3ccc(F)cc3)CC2)cc1 (stereo not shown)	11.5
COc1ccc([N+](=O)[O-])cc1NC(=O)C(C)OC(=O)c1ccccn1 (stereo not shown)	-7.61
CN(C)CCc1nn[nH]n1	-0.456
CCN(CC)/C(N)=N/c1nc(C)cc(C)n1	7.16
CC1(C2CC2)NC(=O)N(CC(=O)Nc2ccc(Cl)c([N+](=O)[O-])c2)C1=O (stereo not shown)	-1.15
O=C(c1ccc(Cl)cc1)C1CCCN(Cc2ccc3c(c2)OCCO3)C1 (stereo not shown)	-73.5
C#CCOC(=O)CCCNc1ccc([N+](=O)[O-])cc1[N+](=O)[O-]	-51.1
Cc1cc(C(=O)NC2CC(C)(C)Cc3c2cnn3-c2cccc(F)c2)nn1C (stereo not shown)	-2.79
CCCCCn1c(=NC(=O)c2cccnc2)c(C#N)cc2c(=O)n3cccc(C)c3nc21	-54.8
S=C(Nc1ccccc1)NC1CCN(Cc2ccccc2)CC1	-39.6
Cc1nc(SCC(=O)Nc2cccc(Cl)c2)n[nH]1	6.87
O=C(c1cccn2c(=O)c3cc4ccccc4cc3nc12)N1CCN(c2ccccc2)CC1	-7.73
O=C(NCCc1ccccc1)/C(=C\c1cccc([N+](=O)[O-])c1)NC(=O)c1ccco1	-78.6
COc1ccc2c(CC(=O)Nc3ncc(C)s3)coc2c1	5.72

Compound	hERG current change (%, negative = inhibition) at 10uM [%]
CCC(C)NCCCOc1ccc([N+](=O)[O-])cc1.O=C(O)C(=O)O (stereo not shown)	-74.7
O=C(CN(Cc1ccccc1)C(=O)c1ccc2c(c1)OCCO2)NCc1ccc2c(c1)OCO2	-59
CCCC(c1nnnn1Cc1ccco1)N1CCN(C2CCCC2)CC1 (stereo not shown)	-31
CC1CCC(NC(=O)CCCn2sc3ccccc3c2=O)CC1 (stereo not shown)	15.4
CCCCc1c(O)nc2sccn2c1=O	-2
COc1ccc(-c2cc(N3CCCC3)n3ncnc3n2)cc1	-64.5
Cc1ccc(C)c(NNC(N)=S)c1	14
O=[N+]([O-])c1cccc(CN2CCC(Cc3ccccc3)CC2)c1	-31.4
Clc1ccc(OCCN2CCOCC2)cc1	17
Cc1cc(C(=O)CSc2nc(N)cc(N)n2)c(C)n1-c1cccc(F)c1	-14.2
S=C(Nc1ccccc1Oc1ccccc1)NC1CCCC1	-0.79
O=C(c1ccccc1)N1CCN(c2ccc(N3CCOCC3)nn2)CC1	-1.73
CN1CCCN(c2ccc([N+](=O)[O-])nc2)CC1	2.45
Cc1cc(N2CCN(C)CC2)nc2ccc(NC(=S)N3CCC4(CC3)OCCO4)cc12	-34
CCc1cc(=O)oc2c(C)c(OCC(=O)NCCN3CCOCC3)ccc12	-0.348
Cc1ccc(N=Nc2c(O)n(CN3CCOCC3)c3ccccc23)cc1	3.48
Cc1cc(NC(=O)CSc2nc(CC(C)(C)C)nc3c2c(=O)n(C)c(=O)n3C)no1	4.05
Cc1ccc2nc(N(CCCN(C)C)C(=O)c3ccc(Br)s3)sc2c1.Cl	-44.3
O=S(=O)(NCCc1csc(-c2ccccc2)n1)c1cccnc1	8.48
COC(=O)c1sc(NC(=O)c2cnccn2)c(C(=O)OC)c1C	18.7
Cl.O=C(/C=C/c1cn(-c2ccccc2)nc1-c1ccc2c(c1)OCCO2)NCCCN1CCOCC1	-5.65
CC(=O)c1ccc(NC(=S)N(Cc2ccccc2)C(C)C2CC2)cc1 (stereo not shown)	5.51

Compound	hERG current change (%, negative = inhibition) at 10uM [%]
CCC(CC)NC(=O)c1cc2c(C)nn(Cc3ccccc3Cl)c2s1	10.9
O=C(CCN1C(=O)[C@@H]2Cc3ccccc3CN2C1=O)N[C@@H](Cc1ccccc1)C(=O)O	8.75
COc1ccccc1CNC(=O)Cn1cnnn1	14.5
Cc1ccccc1NC(=S)NCC(c1cccnc1)N1CCOCC1 (stereo not shown)	-4.07
Cc1ccccc1CNC(=O)/C=C\C(=O)O	3.23
COc1ccccc1N(C)S(=O)(=O)c1ccc(Cl)c(C(=O)Nc2ccncc2)c1	-73.4
O=C(CCC(=O)N1CCN(c2ccc(F)cc2)CC1)c1ccc(Cl)cc1	-55.8
CCOC(=O)CC(C#N)c1cn(C)c2ccccc12 (stereo not shown)	-17.8
O=C(c1ccc2nc[nH]c2c1)N1CCN(S(=O)(=O)c2cccc(F)c2)CC1	12
Clc1cc(Br)ccc1OCCOCCN1CCOCC1	-36.7
CCC(C)NC(=O)c1cnn2c1NC(c1cccs1)CC2C(F)(F)F (stereo not shown)	-11.3
CCCCn1c(=NC(C)=O)c(C#N)cc2c(=O)n3cccc(C)c3nc21	-31
CC(=O)Nc1ccc(S(=O)(=O)NNC(=O)c2cccc(Br)c2)cc1	15.9
O=[N+]([O-])c1ccc(N2CCCCC2)c(Cl)c1N1CCCCC1	3.77
COc1ccc(C2C3=C(CC(C)(C)CC3=O)OC(N)=C2[N+](=O)[O-])cc1 (stereo not shown)	8.74
CCC1CCCCN1Cc1ccc(CNC(=O)CCc2nnc3ccc(N4CCCCC4)nn23)o1 (stereo not shown)	18.2
O=C(Nc1cccc(C(=O)O)c1)/C(=C\c1ccco1)NC(=O)c1ccccc1Cl	7.53
CSCCC(NS(=O)(=O)c1ccc(Cl)cc1)C(=O)OCc1c(Cl)cccc1Cl (stereo not shown)	6.45
CC1Oc2cc3c(-c4c(O)cc(O)c5c(O)c6c(cc45)OC(C)C(C)C6=O)c(O)cc(O)c3c(O)c2C(=O)C1C (stereo not shown)	10.8
Cc1nn(C)c(C)c1/C=C(/C(=O)C(C)(C)C)n1cncn1	28.5
Cc1ccn2c(NC(=O)c3cccs3)c(-c3ccccc3)nc2c1	-0.701
O=C(NC1CCCCCC1)C1CC(=O)N(Cc2ccccc2)C1 (stereo not shown)	5.17

Compound	hERG current change (%, negative = inhibition) at 10uM [%]
CCN(CC)CCN(C(=O)Cn1nnc(-c2ccc(OC)c(OC)c2)n1)C(C(=O)NC1CCCC1)c1ccc(F)cc1 (stereo not shown)	-35.1
COC(=O)CCC(=O)Nc1ccccc1C(N)=O	23.1
CCOc1ccc(-n2c(-c3ccccc3)nnc2-c2ccccc2)cc1	-6.7
COc1ccc(S(=O)(=O)N2CCN(c3ccc4nnc(-c5ccccc5)n4n3)CC2)cc1	-66.4
CC(NC(=O)c1cc2c(=O)n3ccccc3nc2n(CC2CCCO2)c1=N)c1ccccc1 (stereo not shown)	-75.2
O=C(Cc1ccc(Cl)cc1Cl)Nc1cccc(S(=O)(=O)Nc2ccccc2F)c1	-1.71
COc1ccc(CNC(=O)CSc2ccc(Br)cc2)cc1OC	-63.1
COc1ccc(F)cc1C(=O)C1CCCN(Cc2ccc(Sc3nncn3C)o2)C1 (stereo not shown)	12.6
COc1cc(OC)c2cc[nH]c2c1	27.3
CCOc1ccc(S(=O)(=O)Nc2cccc(C(=O)NCC(c3ccccc3)N(C)C)c2)cc1 (stereo not shown)	-12
Cn1c(SCCCC(=O)c2ccc(Br)cc2)nnc1-c1ccncc1	-70.2
CCN(CC)CCCNC(=O)C1CCC(CNS(=O)(=O)c2c(C)cc(C)cc2C)CC1 (stereo not shown)	-13.5
Nc1c2c(nc3ccn(-c4ccccc4)c(=O)c13)CCCCC2	-58.8
CSc1ccc(CN2CCC(Oc3ccc(C(=O)N4CCCC4)cc3)CC2)cc1	-71.1
CCC(Sc1nnc(-c2ccc(C)c(Cl)c2)n1CC)C(=O)Nc1nccs1 (stereo not shown)	-20.6
COc1ccc(OC)c(S(=O)(=O)N2CCN(CC(O)COc3ccc(C#N)cc3)CC2)c1 (stereo not shown)	-66.2
CCN(CC)C(=O)C1CCCN(C/C(C)=C/c2ccccc2)C1 (stereo not shown)	-30.7
S=c1[nH]nc(-c2ccc(Br)cc2)n1-c1ccc(Br)cc1	12.2
Cc1ccc(CSCC(=O)Nc2cc(S(=O)(=O)N3CCOCC3)ccc2OC(C)C)cc1	-30.5
